Among the data in PubChem BioAssay (NCI) are growth values, retold here.

Several values for one entry are separate records, joined by “and”; a condition that tells them apart may be missing. Equal values may be shown once. About 83,000 compounds went through this panel and 20% of them were active in at least one assay; those are over-represented in the sample as a whole.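 Compound tested at a single concentration for 48 hours in 96-well plates; a percent growth value below 10 was scored as active.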 Activity calls are given as the source filed them.

This experiment deals with HL-60(TB) leukemia. Description: NCI-60 one-dose screen, 48 h (100 = growth as untreated, 0 = no growth, -100 = all killed). The settings on record: 10 µM unless noted.
As to `CCOc1ccc(Nc2nc(-c3c(C)nc4ncccn34)cs2)cc1`, the growth was -34.1% (active).

`CC(C)(C)NCCC(O)c1cc2c(Cl)cc(Cl)cc2c2cc(C(F)(F)F)ccc12` (stereo not given): the growth was -60.9% (active). As for `CCCCCCOc1ccc(/C=N/Nc2cc(C)nc3ccc(Br)cc23)cc1`, the growth is -13.7% (active). Turning to `COc1ccccc1CNCCCN1C(=O)c2ccc3c4c(ccc(c24)C1=O)C(=O)N(CCCNCc1ccccc1OC)C3=O`, the growth is -67.5% (active). As for `N/N=C(\C(=N\N)c1ccccc1)c1ccccc1`, the growth was 84.7% (inactive).

For the compound `CCC(C(=O)[C@@H](C)[C@@H](O)[C@H](C)[C@@H]1O[C@@H]([C@@H](CC)C(=O)ONC(=O)c2ccccc2)CC[C@@H]1C)[C@H]1O[C@]2(C=CC(=O)[C@]3(CC[C@@](C)([C@H]4CC[C@](O)(CC)[C@H](C)O4)O3)O2)[C@H](C)C[C@@H]1C` (stereo not given in full), the growth was -63.9% (active). The figure for `CC1Cc2ccccc2N1C(=O)c1ccc(C(=O)c2ccccc2)cc1` (stereo not given) is -11.1% (active); for `O=C1Nc2ccccc2SC1c1ccccc1Cl` (stereo not given) it is 71% (inactive); for `COC(=O)CCCNC(=O)C(=O)c1c(O)c(O)c(C(C)C)c2cc(C)c(-c3c(C)cc4c(C(C)C)c(O)c(O)c(C(=O)C(=O)NCCCC(=O)OC)c4c3O)c(O)c12` it is 11.3% (inactive). In the case of `CC(C)(C)c1ccc(O)c(-c2ccccc2)c1`, the growth was 0.4% (active). The value for `CCOC(=O)c1sc2ncc(-c3ccc(OC)cc3)n2c1C` was 86.5% (inactive); that for `CCOP(=O)(OCC)c1nc(-c2ccccc2)oc1NCc1cccnc1` was 102% (inactive); that for `Cn1ncc2c(Nc3ccc(Br)cc3)nc(Nc3ccc(Br)cc3)nc21` was 69.2% (inactive). As to `OCCNCCCOc1ccc2ncnc(Nc3ccc(Oc4cccc(C(F)(F)F)c4)c(Cl)c3)c2c1`, the growth was -31.3% (active). `CN(C)CCCn1c2c(c3ncccc3c1=O)C(=O)c1ccccc1-2`: the growth was 45.6% (inactive). The figure for `COc1nc(N(C)O)nc(N(C)O)n1` is 50.4% (inactive). As to `O=C1/C(=C/c2ccc(-c3ccc(Br)cc3)o2)SC(=S)N1CCc1ccc(O)cc1`, the growth was 44.3% (inactive). On to `COC(=O)c1nc(N)nc(C(=O)OC)c1C(=O)c1ccc(OC)cc1`, for which the growth is 115% (inactive) and 65.7% (inactive). With `CCC(C)CC(C)C(=O)c1c(O)ccn(OC)c1=O` (stereo not given), the growth is 94.6% (inactive). Consider `CC(=O)c1c(O)cc2c3c1OC(C)(C)C1CCC(C)(CC31)O2` (stereo not given), for which the growth is 89.2% (inactive). The figure for `NC(=O)c1c(NC(=S)Nc2ccc(OC(F)(F)F)cc2)sc2c1CCC1(C2)OCCO1` is 94.2% (inactive); for `CC(C)=CCc1cc2c(cc1O)C1=C(C(=O)C3=C(NCCS3(=O)=O)C1=O)C(C=C(C)C)O2` (stereo not given) it is -35.2% (active); for `COc1cc(C(=O)NN=C2c3ccccc3-c3ccccc32)cc(OC)c1OC` it is 11.4% (inactive).

Take `Oc1ccc2ccccc2c1N=Nc1nccs1`: the growth is -44.3% (active).

As to `CC1=C(CC(=O)c2cccc([N+](=O)[O-])c2)C(=O)c2ccccc2C1=O`, the growth was 1.83% (active). As to `O=c1sc2ncnc3ncn1c32`, the growth is 85.1% (inactive). On to `O=C(CSc1nc2sc3c(c2c(=O)n1Cc1ccccc1)CCCC3)N1CCN(c2ccccc2)CC1`, for which the growth was 90.3% (inactive). In the case of `C=C(C)[C@@H]1CC[C@]2(C(N)=O)CC[C@]3(C)[C@H](CC[C@@H]4[C@@]5(C)C/C(=C/c6cccnc6)C(=O)C(C)(C)[C@@H]5CC[C@]43C)[C@@H]12`, the growth is 3.16% [100 µM] (active). The value for `CN(C)C(=N)N=C(N)N` was 98.3% (inactive) and 145% (inactive). As to `CC1=C(C)C[C@]2(C(=O)O[C@H]3CCCC[C@@H]32)[S@](=O)C1`, the growth is 98.1% (inactive). In the case of `O=[N+]([O-])c1ccc(NS(=O)(=O)c2ccccc2)c2ccccc12`, the growth was 21.2% (inactive). The figure for `CCCCC1(CC)COC(CCC)OC1` (stereo not given) is 115% (inactive).

On to `C=C(C)[C@@H]1CCC[C@]2(COS(=O)(=O)c3ccc(C)cc3)CC[C@]3(C)[C@@H](CC[C@@H]4[C@@]5(C)CCCNC(C)(C)[C@@H]5CC[C@]43C)[C@@H]12`, for which the growth was -35% (active). Consider `Cc1cc(C(=O)c2ccc(Cl)cc2)ccc1O`, for which the growth was 147% (inactive).

Turning to `NC1=NC(c2ccccc2)N=C(Nc2ccccc2)N1` (stereo not given), the growth was 95.7% (inactive) and 111% (inactive). Take `COc1ccc(OC)c(NC(=O)c2cc(S(=O)(=O)N3CCc4ccccc43)ccc2OC)c1`: the growth is 107% (inactive). As to `COc1ccc(CN2C(=O)/C(=C\c3cc(OC)c(OC)c(OC)c3)c3ccccc32)cc1`, the growth is -16.2% (active). Turning to `NNC(=O)c1nc(N)n(-c2ccc(S(N)(=O)=O)cc2)n1`, the growth is 99.5% (inactive). On to `O=C1NN(C(=O)c2ccccc2)C(c2ccc(Cl)c(Cl)c2)=C/C1=C\c1ccccc1[N+](=O)[O-]`, for which the growth was 12.7% [6.75 µM] (inactive). The value for `COc1ccc(/C=C2\COc3ccc(O)c(O)c3C2=O)cc1` was -5.92% (active).
